# Bioassay records deposited in PubChem by National Center for Advancing Translational Sciences (NCATS).
# Only some compounds are listed: those with a hit (about 10% of all), similar ones and a draw of the others.
# HP1b chromo inh – HP1-beta chromodomain-methylated histone interaction inhibition. P83916. AlphaScreen HP1-beta / biotin-H3K9me3 peptide binding. Potency, µM (doses to about 114 µM), without a hit: at the highest dose activity change, negative = inhibition, hits mostly inhibitors. 390,000 compounds, 0.56% hits. AID 540317; note: potency is the fitted concentration of half-maximal effect; nearly all actives have a fitted effect of over 70% in size
# Target sequence (P83916 whole entry, looked up): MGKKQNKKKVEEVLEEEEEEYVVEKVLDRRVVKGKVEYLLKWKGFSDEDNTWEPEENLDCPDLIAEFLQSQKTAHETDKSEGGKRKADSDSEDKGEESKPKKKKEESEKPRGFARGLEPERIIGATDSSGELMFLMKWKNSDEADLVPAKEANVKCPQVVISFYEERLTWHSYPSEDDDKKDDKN
#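 HP1-beta protein (50 nM final) preincubated 30 min at room temperature with biotinylated H3(1-18)K9me3 peptide (50 nM) in PBS pH 7.4, 0.01% Tween-20, then compound added for 30 min. AlphaScreen streptavidin donor/nickel chelate acceptor beads (10 ug/mL final), 30 min dark, luminescence read.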
# G9a inh – blocks human histone lysine methyltransferase G9a | Q96KQ7 | G9a H3K9 monomethylation, AlphaScreen, 2 h | Potency, µM (highest dose often 102 µM), without a hit: top-dose activity, negative = inhibition, hits mostly inhibitors | 350,000 compounds, 8.8% hits; note: potency is the fitted concentration of half-maximal effect; % is set by controls: 0 for no effect and ±100 for the full control effect; nearly all actives have a fitted effect of over 75% in size
# Target sequence (Q96KQ7 913-1193 limits assumed): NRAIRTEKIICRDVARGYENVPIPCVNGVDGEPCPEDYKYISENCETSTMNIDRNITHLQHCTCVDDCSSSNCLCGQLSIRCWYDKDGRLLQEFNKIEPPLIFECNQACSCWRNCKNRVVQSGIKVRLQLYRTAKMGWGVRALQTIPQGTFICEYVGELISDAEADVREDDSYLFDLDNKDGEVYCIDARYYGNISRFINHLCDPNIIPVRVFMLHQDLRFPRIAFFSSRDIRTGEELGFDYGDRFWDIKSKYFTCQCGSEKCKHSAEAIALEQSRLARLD
#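 Compounds were preincubated with 20 nM G9a for 15 min, after which biotinylated H3K9 peptide (500 nM) and SAM (20 uM) started a 2 h room-temperature reaction. Monomethylated product was quantified by antibody-based AlphaScreen chemiluminescence.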
# JMJD2A Tudor – JMJD2A Tudor domain (human) inhibition | O75164 | AlphaScreen JMJD2A-Tudor / H3K4me3 peptide binding | Potency, µM (doses to about 114 µM), without a hit: at the highest dose activity change, negative = inhibition, most hits filed as inhibitors | 390,000 compounds, 4.4% hits | AID 504339; note: potency is the fitted concentration of half-maximal effect; % is set by controls: 0 for no effect and ±100 for the full control effect; nearly all actives have a fitted effect of over 50% in size
# BAZ2B inh – inhibitors of human BAZ2B bromodomain | Q9UIF8 | AlphaScreen BAZ2B-H3K14Ac peptide displacement | Potency, µM (titrated, usually from 114 µM), for inactives: at the top dose activity change, negative = inhibition, usual class: inhibitors | 360,000 compounds, 4.4% hits; note: potency is the fitted concentration of half-maximal effect; % is set by controls: 0 for no effect and ±100 for the full control effect; nearly all actives have a fitted effect of over 60% in size
#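 BAZ2B 50 nM plus b-H3(5-23)K14Ac 50 nM, PBS pH 7.4/0.01% Tween-20, 30 min RT; compound added (max 110 uM), 30 min RT; streptavidin donor/Ni-chelate acceptor beads 10 ug/mL final, 20 min dark; AlphaScreen read.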
# CtBP-E1A inh – inhibitors of CtBP/E1A interaction | 340,000 compounds, 0.49% hits | AlphaScreen GST-E1A/His-CtBP binding, 1536-well; stronger effect = lower value | activity change, % (test concentration not listed); in the data active = activity change below about -65%; inconclusive = mostly about -30% to -63%; note: % is set by controls: 0 for no effect and ±100 for the full control effect
#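 Steps: dispense buffer (Tris pH 8.0, NaCl 300 mM, TCEP 1 mM, BSA, Tween 20); add 5X protein mix (GST-E1A, His-CtBP, 125 nM each); pin 23 nL compound; 2 h at 37 °C, dark; add 5X beads (50 ug/mL); 1 h; read.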
# Six1-Eya2 blk – Six1/Eya2 interaction inhibition; Q15475+O00167; AlphaScreen GST-Six1/His-Eya2 binding, biochemical; stronger effect = lower value; activity change, % (concentration not given with the values); 360,000 compounds, 0.56% hits; AID 651725; in the data active = activity change below about -65%; inconclusive = mostly about -30% to -63%; note: % is set by controls: 0 for no effect and ±100 for the full control effect
#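 Homogeneous AlphaScreen proximity assay pairing GST-Six1 with His-tagged Eya2 (added as 5X mix: 250 nM and 500 nM) in 50 mM Tris pH 8.0, 300 mM NaCl, 1 mM TCEP. Glutathione donor and nickel acceptor beads; 1 h, 37 °C, dark.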
# Numbers without * were called inactive; ? = inconclusive; . = no result shown; [ ] = another dose, or the depositor's remark. Unless noted, calls come from the whole dose curve; as a rule, active = well fitted inhibition curve with a large enough effect; inconclusive = small, poorly fitted or top-dose-only effect; inactive = no such curve, though single readings can be large or run the other way.
SMILES,HP1b chromo inh,G9a inh,JMJD2A Tudor,BAZ2B inh,CtBP-E1A inh,Six1-Eya2 blk
O=C(O)c1ccc(NC2=C(Cl)C(=O)c3ccccc3C2=O)cc1,-14.1%,?,?,50.1µM*,-20.6,4.1
CCCCn1c(=O)[nH]c(=O)c2c1nc(CN1C(=O)c3ccccc3S1(=O)=O)n2CCC,28.8%,7.1%,1.7%,4.0%,-1.0,-1.5
CCCCN(C)S(=O)(=O)c1ccc(C(=O)Nc2nnc(-c3ccco3)o2)cc1,23.3%,-44.1%,-17.4%,.,-20.6,-0.6
CCOC(=O)C1CCCN(c2cc(C)nc3c(-c4ccccc4OC)c(C)nn23)C1 (centres undefined),50.4%,5.6%[59 µM],16.3%,7.6%,.,.
Cc1[nH]c2ccccc2c1CCN(Cc1cccnc1)C(=S)Nc1cccc(F)c1,-8.4%,50.1µM*,?,.,-11.5,-8.9
COc1cc(CN2CCCCCC2)cc(OC)c1,32.4%,13.4%,-5.5%,0.0%,9.4,13.0
CC1(C(=O)NNC(=O)c2ccc([N+](=O)[O-])cc2)CC1(Br)Br (centres undefined),60.9%,.,-17.6%,-9.2%,-7.6,3.8
Cc1ccccc1OCCOC(=O)c1cc(S(=O)(=O)N2CCCCC2)ccc1N1CCOCC1,32.3%,-4.9%[12.7 µM],-9.2%,-2.5%,0.0,5.6
CSc1ccc(-c2nc3cccc(C)n3c2Nc2ccc3c(c2)OCO3)cc1,?,5.62µM*,28.2µM*,.,.,.
CSc1ccccc1OCc1cc(C(=O)N2CCc3[nH]cnc3C2c2ccccn2)no1 (centres undefined),?,?,17.8µM*,56.2µM*,-27.2,?
C=CCn1c(C(CCC(C)C)CC(C)(C)O)n[nH]c1=S (centres undefined),-7.8%,?,7.08µM*,9.7%,2.6,0.9
COc1ccc2nc(N=Nc3c(O)ccc4ccccc34)sc2c1,.,3.16µM*,.,2.82µM*,.,.
COc1cc(/C=C2/SC(=O)N(Cc3ccccc3)C2=O)ccc1OCc1ccncc1,19.4%,-8.3%[12.7 µM],?,-33.3%,16.7,1.5
CC1CCN(CC(O)CN2c3ccccc3Sc3ccccc32)CC1 (centres undefined),-7.8%,?,?,?,.,-21.1
CCOC(=O)Cn1c(=O)oc2cc(S(=O)(=O)Nc3cc(OC)cc(OC)c3)ccc21,25.1%,14.2%[59 µM],-12.1%,-4.0%,.,.
O=[N+]([O-])c1ccccc1OCCCn1cnc2ccccc21,?,-143.4%[59 µM],0.794µM*,22.4µM*,5.8,-5.2
CCc1ccc(NS(=O)(=O)c2cccc3nonc23)cc1,-11.8%,44.7µM*,-26.3%[11.4 µM],?,.,-3.0
Cn1c(=O)n(CCOc2ccc([N+](=O)[O-])cc2)c2ccccc21,14.4%,-6.7%[12.7 µM],-17.8%,-7.8%,4.6,3.3
COc1cccc(NS(=O)(=O)c2ccc3c(c2)CCC(=O)N3)c1,.,.,-2.7%,.,.,.
Cc1ccc(-n2c(N)c(-c3nc4ccccc4n3C)sc2=S)cc1,?,3.55µM*,?,?,5.6,-5.3
Cc1cc(Br)ccc1N=C1NC(=O)CS1,-7.1%,20µM*,-9.7%,-22.5%,9.1,7.5
CCc1ccc(N=C2NC(=O)/C(=C/c3cc(OC)c(O)c(OC)c3)S2)cc1,12.3%,?,-21.8%,?,.,-8.2
CCc1nnc(NC(=O)C2CC(=O)N(CCc3ccc(F)cc3)C2)s1 (centres undefined),-7.1%,?,-9.8%,-17.7%,-9.5,20.5
CC(C)c1ccc2nc(SCC(=O)NCC3CCCO3)c(C#N)cc2c1 (centres undefined),22.2%,12.0%,5.7%,9.3%,6.2,-3.1
O=C(Cc1ncc(C(F)(F)F)cc1Cl)NCc1cccnc1,36.6%,12.6%,-4.3%,-8.0%,6.4,4.0
SMILES,HP1b chromo inh,G9a inh,JMJD2A Tudor,BAZ2B inh,CtBP-E1A inh,Six1-Eya2 blk
Cc1ccc(S(=O)(=O)C2CCN(c3nc(-c4cccs4)nc4ccccc34)CC2)cc1,18.1%,.,-23.8%,.,.,.
Clc1ccc(CNCCCSc2ncccn2)cc1Cl,13.5%,39.8µM*,-15.1%,-13.8%[57.1 µM],3.5,0.0
C=C1CC2C3C=C(C)C4=CC(=O)CCC4(C)C3CCC2(C)[C@@]1(OC(C)=O)C(C)=O (some centres undefined),.,17.8µM*,.,.,.,.
CCOC(=O)N1CCN(C2CCCN(C(=O)c3ccccc3C(F)(F)F)C2)CC1 (centres undefined),35.2%,70.8µM*,-9.7%,-27.0%,-6.2,3.4
Cc1ccc(C)c(S(=O)(=O)N2CCCC2CNC(=O)C(=O)NCc2ccco2)c1 (centres undefined),-12.0%,-31.9%,-27.6%,-6.3%,-13.1,-0.2
O=C(O)c1cccc(N/N=C(\N=Nc2ccccc2)c2ccccc2)c1,35.5µM*,?,39.8µM*,14.1µM*,?,?
Cc1onc(-c2c(Cl)cccc2Cl)c1C(=O)N[C@H]1C(=O)N2[C@H]1SC(C)(C)[C@H]2C(=O)O,.,32.3%[21.5 µM],.,.,.,.
O=c1cc2nc(-c3ccccc3F)nc(SCc3ccc(Br)cc3)n2[nH]1,9.2%,-11.9%[59 µM],?,50.1µM*,.,.
C=C(C)C1CC=C(C)/C(=N\NC(=O)CNc2cccc3ccccc23)C1 (centres undefined),22.8%,10µM*,-24.5%,-2.7%,.,5.6
COc1cc(C(=O)N2CCN(S(=O)(=O)c3ccc(Cl)cc3)CC2)ccc1OCC(=O)N1CCOCC1,66.4%,.,-7.0%,.,21.2,12.2
COc1ccc(N(CC(C)C)S(=O)(=O)c2nnc(NC(=O)c3cccs3)s2)cc1,80.0%,2.1%[59 µM],31.2%,30.3%,.,.
